PubChem BioAssay AID588849 (Broad Institute, 2011)
Entries with a potency or affinity are not part of this list. Activity calls are given as the source filed them. How the calls were made is not given here.

molecular target: CAAX prenyl protease 2 (Homo sapiens) (UniProt Q9Y256); experiment: human Rce1 protease inhibitors, dose response, biochemical, yeast membranes, quenched-peptide fluorescence, cherry-pick (AID 588849); conditions: yeast membrane fractions expressing human Rce1, quenched-peptide fluorescence, 4 h; series mostly up to 10 µM; activity change, negative = inhibition: at the top concentration
Sequence (Q9Y256 whole entry, looked up): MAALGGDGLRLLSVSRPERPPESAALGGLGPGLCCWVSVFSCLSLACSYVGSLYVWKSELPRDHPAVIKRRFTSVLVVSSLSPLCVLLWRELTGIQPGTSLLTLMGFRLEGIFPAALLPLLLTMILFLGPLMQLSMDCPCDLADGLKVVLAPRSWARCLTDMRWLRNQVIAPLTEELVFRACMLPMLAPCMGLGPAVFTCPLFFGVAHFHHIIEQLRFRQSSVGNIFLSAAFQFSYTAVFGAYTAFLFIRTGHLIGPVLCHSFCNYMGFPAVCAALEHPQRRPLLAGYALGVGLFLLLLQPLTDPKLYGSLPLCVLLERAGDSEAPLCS

Activity change, negative = inhibition, inactive:
NC(=O)[C@H]1CC2(CC(c3cccc(NC(=O)COc4ccc(Cl)cc4)c3)=NO2)CN1C(=O)C(c1ccccc1)c1ccccc1 (some centres not stated) -18.9%
CC(=O)c1ccc(-c2ccc(C(=O)N3CCC(C(N)=O)CC3)o2)cc1 -2.63%
CC(C)c1cc(=O)oc2c3c4c(cc12)CCCN4CCC3 -16%
CC1CCN(C(=O)C2CCN(S(=O)(=O)c3ccc(-n4cnnn4)cc3)CC2)CC1 -8.19%
CC(C)C(=O)Nc1cccc(NC(=S)NC(=O)C(c2ccccc2)c2ccccc2)c1 2.23%
CCCCOc1ccc(-c2cc(C(F)(F)F)c(C#N)c(SCC(=O)O)n2)cc1 10.3%
OC1CCN(C(c2ccc3ncccc3c2)c2nnnn2C2CCCCC2)CC1 (configuration not stated) 14.4%
Nc1c(C(=O)NCc2ccccc2)sc2nc(N3CCOCC3)c3c(c12)CCCC3 50.9%
CSC[C@H](NC(=O)COc1cc2c(c3oc(=O)cc(C)c13)CCC(C)(C)O2)C(=O)O 8.43%
COc1ccc(OC)c(/C=N/c2c(-c3ccc(O)c(OC)c3)nc3ccccn23)c1 19.1%
Cc1cc(C)c2nc(N(CCCN(C)C)C(=O)c3ccc4c(c3)CCCC4)sc2c1 2.44%
CC1=C(C(=O)OCc2ccccc2)C(c2ccc(-c3ccccc3)cc2)NC(=O)N1CCCC(=O)O (configuration not stated) -4.91%
O=C(CSc1nc2ccccc2s1)N1N=C(c2cccs2)CC1c1ccc(F)cc1 (configuration not stated) -15.8%
COc1ccc(C(=O)/C=C/c2ccc(OC)cc2OC)c(O)c1 -13%
COCCCNC(=O)c1cc2cc3cc(OC)ccc3nc2o1 32.3%
CCOc1ccc(-c2c(C(=O)N/N=C/c3cccs3)nnn2-c2nonc2N)cc1 -29%
CCCCNC(=S)N=Nc1c(O)n(Cc2ccccc2)c2ccccc12 -18.5%
COc1ccc(C)cc1NC(=O)CCC(=O)Nc1ccc2nc(N3CCN(C)CC3)cc(C)c2c1 72.4%
C/C(CC1(O)C(=O)Nc2ccccc21)=N\O (configuration not stated) 8.98%
CCC(=O)Nc1cc(-c2nn(CC(=O)N3CCCCC3)c(=O)c3ccccc23)ccc1N1CCOCC1 -1.37%
COc1cc(-c2nc3ccccn3c2/N=C/c2cccc(OC)c2O)ccc1O -16%
CCOc1ccccc1CNC(=O)c1cc2occc2n1C -12%
